Measurements from article PMC5540273 (PLoS ONE, 2017).

Tested on: TNNI3K
Details: concentration: 1 μM,replicates: in singlicate; n = 1
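Also: KINOMEscan kinase panel screen.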

| Compound | %Inh [%] |
| --- | --- |
| N#Cc1cccc(C(=O)NC2CCN(c3ccnc(Nc4ccc(F)cc4)n3)C2)c1 (stereo not shown) [GSK1379708] | 4 |
| COc1cccc(CNC(=O)NC2CCN(c3ccnc(Nc4cc(OC)c(OC)c(OC)c4)n3)C2)c1 (stereo not shown) [GSK1379765] | 0 |
| Cc1ccc2c(-c3ccnc(Nc4ccc(C(F)(F)F)cc4)n3)cnn2n1 [GW819776] | 3 |
| O=C(Nc1ccc(Oc2ccc3nc(NC(=O)C4CC4)cn3n2)c(F)c1)c1cccn(-c2ccccc2)c1=O | 12 |
| CS(=O)(=O)Nc1ccc(-c2ccnc3[nH]ccc23)cc1 [GSK993273] | 7 |
| CNC(=O)c1ccccc1Nc1nc(Nc2cccc(CS(C)(=O)=O)c2)ncc1C.O=CO [GSK1520489] | 66 |
| O=C(Nc1cccc(C(F)(F)F)c1)c1cccc(Oc2ccc3nccn3n2)c1 | 35 |
| COC(=O)Nc1nc2cc(Oc3ccc(NC(=O)Nc4cc(C(F)(F)F)ccc4Cl)cc3)ccc2[nH]1.Cl [GW697465] | 88 |
| CC(C)c1nc(-c2cccc(NS(=O)(=O)c3ccccc3)c2)c(-c2ccnc(Nc3ccc4c(c3)CN(C)CC4)n2)s1 [GSK1649598] | 85 |
| CC(=O)Nc1nc2cnc(Nc3cc(NC(=O)c4cccc(CC(C)(C)C#N)c4)ccc3C)nc2s1 | 57 |
| CCn1c(-c2nonc2N)nc2cncc(CNC3CCNCC3)c21.Cl [SB-747651] | 4 |
| CC(C)S(=O)(=O)N1CCN(Cc2ccc3c(c2)nc(NC(=O)c2ccsc2)n3C[C@H](O)c2ccccc2)CC1 [GW635815] | 8 |
| COc1cc2ncn(-c3cc(OCC4CCCCC4)c(C(N)=O)s3)c2cc1OC [GSK204559] | 5 |
| NC(=O)c1ccc(-c2cc3ncnc(SCC(=O)O)c3s2)cc1 | 0 |
| COc1ccc(Nc2nccc(N3CCC(NC(=O)c4cccc(C#N)c4)C3)n2)cc1 (stereo not shown) [GSK1379730] | 0 |
| CCOC(=O)N1CCC(n2cnc(-c3ccc(F)cc3)c2-c2ccnc(N)n2)CC1 [SB-219952] | 0 |
| CCN1CCN(CCCC(=O)Nc2n[nH]c3nc(-c4ccc(O)cc4)c(Br)cc23)CC1 [SB-731579] | 0 |
| CC(=O)c1c(-c2ccncc2)[nH]c(-c2ccncc2)c1C [GW493036] | 0 |
| O=c1[nH]cc(-c2ccc(O)cc2)c2sc(-c3ccncc3)cc12 [GSK1033723] | 18 |
| C[C@@H]1CCN(C(=O)N2CCCC2)C[C@@H]1N(C)c1ncnc2[nH]ccc12 | 18 |
| CCn1c(-c2nonc2N)nc2cncc(Br)c21 [SB-738004] | 0 |
| Cc1n[nH]c2cc(Nc3ccnc(Nc4cccc(CN5CCOCC5)c4)n3)ccc12 [GW682569] | 17 |
| O=C(NOCC1CC1)c1cc(Br)c(F)c(F)c1Nc1ccc(I)cc1Cl | 0 |
| Cn1cc(-c2cccc3c(N)c(C(N)=O)nnc23)cn1 | 5 |

Tested on: T1, TRKA
T1 construct: gene NTRK1
Details: concentration: 1 μM,replicates: in singlicate; n = 1

| Compound | %Inh [%] |
| --- | --- |
| CN(c1cccc(CNc2nc(Nc3ccc4c(c3)CC(=O)N4)ncc2C(F)(F)F)c1)S(C)(=O)=O | 98.3 |
| CC(=O)Nc1ccc(-c2cc3ncnc(SCC(=O)O)c3s2)cc1 | 31 |
| COc1cccc(OC)c1C(=O)Nc1cccc(-c2nn3ccccc3c2-c2ccnc(Nc3cccc(F)c3)n2)c1 [GSK361065] | 0 |
| CC(C(=O)NC1CCN(c2ccnc(Nc3ccc(F)cc3)n2)C1)c1ccc(Cl)cc1 (stereo not shown) [GSK1379713] | 33 |
| Cc1ccc(CC(=O)N2CCc3cc(-c4cn(C)c5ncnc(N)c45)ccc32)cc1 [GSK2634758] | 10 |
| Cl.Nc1n[nH]c2cc(-c3ccccn3)ccc12 [GSK2189892] | 23 |
| Cl.c1ccc(Oc2ccc(Nc3ccnc4cc(-c5ccc(CN6CCNCC6)o5)ccc34)cc2)nc1 [GW567142] | 98.7 |
| c1ccc(Oc2ccc(Nc3ccnc4ccc(-c5ccccn5)cc34)cc2)cc1 [GW407034] | 0 |
| COc1cccc(C2=C(Nc3cccc(Cl)c3)C(=O)NC2=O)c1 [SB-341556] | 0 |
| C[C@@H](Oc1cc(-n2cnc3cc(-c4cnn(C)c4)ccc32)sc1C(N)=O)c1ccccc1Cl [GSK580432] | 100 |
| O=C(Nc1n[nH]c2cc(-c3ccco3)ccc12)C1CC1 [SB-737447] | 57 |
| COc1cc2nccc(Nc3ccc(Oc4ccccc4)cc3)c2cc1OC.Cl [GI261656] | 11 |
| CN(c1ccccc1CNc1nc(Nc2ccc3c(c2)CC(=O)N3)ncc1C(F)(F)F)S(C)(=O)=O | 99.2 |
| N#Cc1cccc(C(=O)NC2CCN(c3ccnc(Nc4ccc(F)cc4)n3)C2)c1 (stereo not shown) [GSK1379708] | 0 |
| COc1cccc(CNC(=O)NC2CCN(c3ccnc(Nc4cc(OC)c(OC)c(OC)c4)n3)C2)c1 (stereo not shown) [GSK1379765] | 52 |
| Cc1ccc2c(-c3ccnc(Nc4ccc(C(F)(F)F)cc4)n3)cnn2n1 [GW819776] | 0 |
| O=C(Nc1ccc(Oc2ccc3nc(NC(=O)C4CC4)cn3n2)c(F)c1)c1cccn(-c2ccccc2)c1=O | 87 |
| CS(=O)(=O)Nc1ccc(-c2ccnc3[nH]ccc23)cc1 [GSK993273] | 91 |
| CNC(=O)c1ccccc1Nc1nc(Nc2cccc(CS(C)(=O)=O)c2)ncc1C.O=CO [GSK1520489] | 98 |

| Compound | %Inh [%] |
| --- | --- |
| O=C(Nc1cccc(C(F)(F)F)c1)c1cccc(Oc2ccc3nccn3n2)c1 | 0 |
| COC(=O)Nc1nc2cc(Oc3ccc(NC(=O)Nc4cc(C(F)(F)F)ccc4Cl)cc3)ccc2[nH]1.Cl [GW697465] | 100 |
| CC(C)c1nc(-c2cccc(NS(=O)(=O)c3ccccc3)c2)c(-c2ccnc(Nc3ccc4c(c3)CN(C)CC4)n2)s1 [GSK1649598] | 65 |
| CC(=O)Nc1nc2cnc(Nc3cc(NC(=O)c4cccc(CC(C)(C)C#N)c4)ccc3C)nc2s1 | 0 |
| CCn1c(-c2nonc2N)nc2cncc(CNC3CCNCC3)c21.Cl [SB-747651] | 0 |
| CC(C)S(=O)(=O)N1CCN(Cc2ccc3c(c2)nc(NC(=O)c2ccsc2)n3C[C@H](O)c2ccccc2)CC1 [GW635815] | 100 |
| COc1cc2ncn(-c3cc(OCC4CCCCC4)c(C(N)=O)s3)c2cc1OC [GSK204559] | 31 |
| NC(=O)c1ccc(-c2cc3ncnc(SCC(=O)O)c3s2)cc1 | 54 |
| COc1ccc(Nc2nccc(N3CCC(NC(=O)c4cccc(C#N)c4)C3)n2)cc1 (stereo not shown) [GSK1379730] | 40 |
| CCOC(=O)N1CCC(n2cnc(-c3ccc(F)cc3)c2-c2ccnc(N)n2)CC1 [SB-219952] | 42 |
| CCN1CCN(CCCC(=O)Nc2n[nH]c3nc(-c4ccc(O)cc4)c(Br)cc23)CC1 [SB-731579] | 38 |
| CC(=O)c1c(-c2ccncc2)[nH]c(-c2ccncc2)c1C [GW493036] | 0 |
| O=c1[nH]cc(-c2ccc(O)cc2)c2sc(-c3ccncc3)cc12 [GSK1033723] | 46 |
| C[C@@H]1CCN(C(=O)N2CCCC2)C[C@@H]1N(C)c1ncnc2[nH]ccc12 | 85 |
| CCn1c(-c2nonc2N)nc2cncc(Br)c21 [SB-738004] | 56 |
| Cc1n[nH]c2cc(Nc3ccnc(Nc4cccc(CN5CCOCC5)c4)n3)ccc12 [GW682569] | 100 |
| O=C(NOCC1CC1)c1cc(Br)c(F)c(F)c1Nc1ccc(I)cc1Cl | 1 |
| Cn1cc(-c2cccc3c(N)c(C(N)=O)nnc23)cn1 | 24 |
